High-throughput results from PubChem BioAssay.
Sampled rows, rich in hits. Any-hit rate of the full collection: about 19%.
IL-1B inflam inh: qHTS for Inhibitors of Inflammasome Signaling: IL-1-beta AlphaLISA Primary Screen | THP-1 LPS/ATP IL-1B secretion, AlphaLISA, 16 h; hits give low values | activity change, % at 57.5 µM | hit rate 4.7% among 360,000; in the data active = activity change below about -50%; inconclusive = mostly about -30% to -49%
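THP-1 cells pretreated 1 hr with compounds (up to 57.5 uM final), then stimulated with LPS (250 ng/mL final) plus ATP (1.25 mM final); secreted IL-1B measured by AlphaLISA after 16 hr, decreased signal indicating inhibition.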
HT1080NT lethal: qHTS for induction of synthetic lethality in tumor cells producing 2HG: qHTS for the HT-1080-NT fibrosarcoma cell line | AID 686970, 2013 | hit rate 1.6% among 360,000 | Potency, µM (highest dose often 46.1 µM), for the others: at the top dose activity, negative = less viability, most hits filed as cytotoxic | HT-1080-NT fibrosarcoma viability, CellTiter-Glo ATP luminescence, 48 h;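 also: NT is the 2HG producing partner of a matched IDH1 knockdown line; potency is read from the fitted curve at half-maximal effect; 0% = DMSO-treated cells and -100% = media-only wells without cells; nearly all actives have a fitted effect of over 55% in size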
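Viability of the 2HG-overproducing fibrosarcoma line after 48 hours of compound exposure at 37 degrees C was determined by luminescence with CellTiter-Glo, and concentration-effect curves were then fitted and categorized.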
DT40 TDP1 CPT: qHTS for Inhibitors of human tyrosyl-DNA phosphodiesterase 1 (TDP1): qHTS in cells in presence of CPT; Potency, µM (top dose mostly 46.2 µM), inactives show at the highest dose activity change, negative = growth inhibition, most hits filed as inhibitors; chicken DT40 Tdp1-/-;hTDP1 cells + 20 nM CPT, ATP luminescence, 48 h; AID 686979, 2013; hit rate 12% among 420,000; also: potency is read from the fitted curve at half-maximal effect; nearly all actives have a fitted effect of over 55% in size
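Chicken DT40 Tdp1-/- cells complemented with human TDP1, 400 cells/well, exposed to compounds plus 20 nM camptothecin for at least 48 h at 37 C; viability read as ATP content by CellTiter-Glo luminescence.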
HT1080 IDH1KD tx: qHTS for induction of synthetic lethality in tumor cells producing 2HG: qHTS for the HT-1080-IDH1KD cell line; HT-1080 IDH1 knockdown viability, ATP luminescence, 48 h; Potency, µM (series often up to 46.1 µM), without a hit: at the highest dose activity, negative = toxicity, most hits filed as cytotoxic; hit rate 2% among 360,000;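 also: potency is read from the fitted curve at half-maximal effect; 0% = DMSO wells and -100% = cell-free medium wells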
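Viability of IDH1-knockdown HT-1080 fibrosarcoma cells was assessed by CellTiter-Glo after 48 h at 37 °C with titrated compound; concentration-effect curves were classified by fit quality and response size.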
DT40 TDP1 no CPT: qHTS for Inhibitors of human tyrosyl-DNA phosphodiesterase 1 (TDP1): qHTS in cells in absence of CPT. DT40 Tdp1-/- hTDP1 cells, no CPT, ATP luminescence, 48 h. Potency, µM (titrated, usually from 46.2 µM), for inactives: at the highest dose activity change, negative = growth inhibition, most hits filed as inhibitors. hit rate 15% among 420,000; also: potency is read from the fitted curve at half-maximal effect; nearly all actives have a fitted effect of over 55% in size
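Growth kinetics read by CellTiter-Glo luminescence after ≥48 hr at 37 °C. Cells: DT40 Tdp1-/- stably carrying human TDP1, 400 per well, compound exposure in the absence of CPT (DMSO vehicle).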
* hit, by the source's call; u = inconclusive; x = no result shown; [ ] = remark or other dose. Unless noted, calls follow the shape of the dose curve; as a rule, active = well fitted curve in the direction sought with a large enough effect; inconclusive = small, poorly fitted or top-dose-only effect, or another doubt; inactive = no such curve, though single readings can be large; an effect the other way counts as inactive or inconclusive. Unless noted, % is scaled to controls: 0 for no effect and ±100 for the full control effect.

SMILES	IL-1B inflam inh	HT1080NT lethal	DT40 TDP1 CPT	HT1080 IDH1KD tx	DT40 TDP1 no CPT
COCCN1C(=O)CCC1(C)c1nnnn1-c1c(C)cccc1C (stereo unspecified)	19	1%	-6%	-1%	-17%
CCc1ccc(C(O)c2ncc(-c3cccc(OC)c3)[nH]2)cc1 (stereo unspecified)	17	-2%	u	-27%	9.2µM*
CN(C)S(=O)(=O)c1ccc(NC(=O)CSc2ncnc3ccccc23)cc1	-102*	-12%	-27%	-26%	u
COc1cc(/C=N/NC(=O)c2ccc(-n3cccc3)cc2)ccc1O	-69*	1%	u	-13%	u
O=C(CCl)N1CCN(S(=O)(=O)c2ccc3c(c2)CCC3)CC1	-67*	u	2.3µM*	u	0.65µM*
CC(C)C(=O)c1cn(CC(=O)NCc2ccco2)c2ccccc12	19	6%	u	13%	-17%
CCN(CC)S(=O)(=O)c1ccc(N/N=C/c2cc(OC)ccc2O)nc1	58	8.2µM*	5.8µM*	4.6µM*	6.5µM*
O=C(CSc1nc2ccccc2o1)Nc1cc(C(F)(F)F)ccc1N1CCOCC1	-50*	-14%	u	u	u
Cc1ccc(NCc2nc3ccccc3n2CCOc2ccccc2)cc1	-96*	8%	u	6%	18µM*
Cc1ccc(Cl)cc1-n1ncc2c(NNC(=O)c3ccco3)ncnc21	-4	12%	2%	9%	-20%
CN(C)/C=C1/N=C(c2ccccc2)OC1=O	u	-1%	0%	-4%[9.24 µM]	3%
CCOc1ccc(NC(=O)c2cccc3c2C(=O)N(Cc2cccnc2)C3)cc1	-82*	1%	u	3%	u
COc1ccc(-c2cc(=O)oc3cc(OC(=O)C4CCCCC4)c(Cl)cc23)cc1	5	-7%	23µM*	-11%	u
CCN(CC)CCNC(CC(=O)Nc1ccc(Cl)cc1Cl)C(=O)O (stereo unspecified)	-12	1%	26%	-1%	-6%
COc1cc(C[C@H]2C(=O)OC[C@@H]2Cc2ccc(OC)c(OC)c2)ccc1O	x	x	2.4µM*	x	1.7µM*
O=S(=O)(NCCc1csc2nc(-c3ccc(Cl)cc3)nn12)c1ccc2c(c1)OCCO2	x	x	15µM*	x	9.2µM*
CCc1cc(/C(Cc2cscn2)=N\O)c(O)cc1O	31	-4%	-11%	-7%	u
CCCOc1ccc(NC(=O)CC2C(=O)N(c3ccccc3)C(=O)N2CCC(C)C)cc1 (stereo unspecified)	x	x	u	x	15µM*
Clc1ccc2[nH]cc(-c3nnnn3-c3ccc4ccccc4c3)c2c1	2	-20%	u	-30%	u
Cc1ccc(-c2[nH]nc(N)c2N=Nc2ccccc2C)cc1	u	u	u	18µM*	u
Cc1cc(=O)n2nc(N3CCCC3C(=O)NCCCN3CCCCC3)sc2n1 (stereo unspecified)	1	7%	5%	0%	1%
O=C(CSc1nnc(-c2ccccc2O)o1)Oc1ccc(OCc2ccccc2)cc1	17	u	13µM*	u	13µM*
COc1ccc(C(CC(=O)Nc2ccccc2OC)n2cccc2)cc1 (stereo unspecified)	-4	-5%	16µM*	-6%	10µM*
COc1ccc(C2=NN(C(=O)CN3CCCCC3)C(c3ccc(C)cc3)C2)cc1 (stereo unspecified)	-87*	0%	u	-17%	u
CCn1c(=N)n(CC(O)COc2ccc(C)cc2)c2ccccc21 (stereo unspecified)	x	u	12µM*	u	16µM*
SMILES	IL-1B inflam inh	HT1080NT lethal	DT40 TDP1 CPT	HT1080 IDH1KD tx	DT40 TDP1 no CPT
COc1cccc(CN2CCN(C(=O)c3cccc4ccccc34)CC2)c1	-18	11%	-2%	6%	11%
CCCc1nc2ccccc2c(C(=O)N(CC)CC(=O)NCc2cccs2)c1CC	-5	-5%	5%	2%	-22%
O=C(Nc1nc(-c2ccccn2)cs1)c1ccc(F)c(S(=O)(=O)N2CCOCC2)c1	140	u	1.5µM*	u	0.58µM*
COc1ccc(/C=C/C(=O)Oc2ccc(C)cc2)cc1	-5	-18%	-3%	-11%	0%
CN(Cc1ccco1)c1cc(-c2cccc(NS(C)(=O)=O)c2)ncn1	x	x	-19%	x	-9%
C[C@@H]1CC[C@@]2(OC1)OC1CC3C4CC=C5CC(O)CCC5(C)C4CCC3(C)C1[C@@H]2C (stereo partly specified)	x	x	5%[9.04 µM]	x	-8%[9.04 µM]
CCN(CC)c1ccc(S(=O)(=O)N(CC)CC)cc1NC(=O)C1CCCC1	-4	0%	u	-13%	u
O=C(CSc1nc(N2CCOCC2)nc(N2CCOCC2)n1)Nc1ccc(Cl)cc1Cl	-1	3%	u	1%	u
CC(C)(C)n1nnnc1C1c2ccccc2C(=O)N1CCc1c[nH]c2ccccc12 (stereo unspecified)	35	-2%	u	1%	-21%
Cc1nc(C(=O)NC2CCCCC2)sc1C1(C)CC(c2cccc([N+](=O)[O-])c2)=NO1 (stereo unspecified)	2	3%	u	0%	23µM*
OC1CC2CCC(C1)N2CCCN1c2ccccc2Sc2ccc(Cl)cc21 (stereo unspecified)	-81*	u	23µM*	4.6µM*	15µM*
Cc1ccc(N2CC(C(=O)OCC(=O)Nc3c(C)cccc3C)CC2=O)cc1 (stereo unspecified)	-8	16%	-10%	11%	-5%
O=C(NCC1CCCO1)C(c1cccs1)N(Cc1cccs1)C(=O)c1ccc(-c2ccccc2)[nH]1 (stereo unspecified)	u	-23%	13µM*	u	u
CCOC(=O)N1CCN(C(=O)C2CCCN(c3ncnc4c3nc3n4CCCCC3)C2)CC1 (stereo unspecified)	10	5%	u	-3%	u
Cc1ccc(-c2csc(=Nc3ccccc3)n2CCCO)cc1	x	x	16µM*	x	10µM*
COCCCN1C(=O)N(c2ccc(F)cc2)C(=O)C1CC(=O)Nc1ccccc1 (stereo unspecified)	3	20%	-20%	0%	-18%
COCCNc1cc(-c2ccccc2C(F)(F)F)ncn1	x	x	-18%	x	-23%
CCN(C(=O)CCN1C(=O)/C(=C/c2ccccc2)SC1=S)C1CCS(=O)(=O)C1 (stereo unspecified)	-83*	u	18µM*	u	u
COc1ccc(-c2c3c(=O)n(C)c(=O)n(C)c3c3n2-c2ccccc2NC3c2ccc(O)cc2O)cc1 (stereo unspecified)	x	x	16µM*	x	16µM*
CCC(C(=O)Nc1ccc(C(=O)Nc2ccccc2C(=O)O)cc1)c1ccccc1 (stereo unspecified)	22	-12%	-27%	u	-19%
